Laboratory results published in PubChem BioAssay AID1159580 (chemical genetic matrix, 2015).
Where “and” joins values, the source holds several entries; their conditions need not be identical. Equal entries are not always repeated. The whole screen tested about 5,500 compounds, of which about 2,000 (36%) were called active. Not shown: some 18% with an inconclusive outcome. Cut-off read from the data, not from the text of the source: active = normalized growth mostly below about 0.91 (no sharp cut-off); inconclusive = no clear call, values can overlap the other calls; inactive = mostly above about 0.92. Some of the results follow.

Assay: chemical genetic growth profiling, strain panel (AID 1159580);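 note: tested at 20 µM; growth read once vehicle control cultures reached saturation at 30 °C; 1 = growth at the plate median or of vehicle wells; lower values mean less growth of the strain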
Details: S. cerevisiae deletion strains, growth OD

Oc1cccc2cccnc12
normalized growth (locus YAL021C, strain ccr4, stronger effect = lower value): 0.0769 (active) | normalized growth (locus YAL026C, strain drs2, stronger effect = lower value): 0.0625 (active) | normalized growth (locus YAL030W, strain snc1, stronger effect = lower value): 0.0718 (active) | normalized growth (locus YBL061C, strain skt5, stronger effect = lower value): 0.0722 (active) | normalized growth (locus YBR009C, strain hhf1, stronger effect = lower value): 0.0681 (active) | normalized growth (locus YBR021W, strain FUR4, stronger effect = lower value): 0.0928 (active) | normalized growth (locus YBR023C, strain chs3, stronger effect = lower value): 0.076 (active) | normalized growth (locus YBR171W, strain sec66, stronger effect = lower value): 0.076 (active) | normalized growth (locus YBR229C, strain ROT2, stronger effect = lower value): 0.0533 (active) | normalized growth (locus YBR231C, strain swc5, stronger effect = lower value): 0.0897 (active) | normalized growth (locus YBR279W, strain paf1, stronger effect = lower value): 0.0618 (active) | normalized growth (locus YCL011C, strain gbp2, stronger effect = lower value): 0.0567 (active) | normalized growth (locus YCL016C, strain dcc1, stronger effect = lower value): 0.229 (active) | normalized growth (locus YCL029C, strain bik1, stronger effect = lower value): 0.738 (active) | normalized growth (locus YCL061C, strain MRC1, stronger effect = lower value): 0.064 (active) | normalized growth (locus YCL069W, strain vba3, stronger effect = lower value): 0.0627 (active) | normalized growth (locus YCR088W, strain abp1, stronger effect = lower value): 0.0593 (active) | normalized growth (locus YDL005C, strain med2, stronger effect = lower value): 0.646 (active) | normalized growth (locus YDL035C, strain GPR1, stronger effect = lower value): 0.0493 (active) | normalized growth (locus YDL040C, strain nat1, stronger effect = lower value): 0.476 (active) | normalized growth (locus YDL074C, strain BRE1, stronger effect = lower value): 0.0979 (active) | normalized growth (locus YDL101C, strain DUN1, stronger effect = lower value): 0.869 (active) | normalized growth (locus YDL134C, strain PPH21, stronger effect = lower value): 0.0515 (active) | normalized growth (locus YDL185W, strain tfp1, stronger effect = lower value): 0.0598 (active) | normalized growth (locus YDL192W, strain arf1, stronger effect = lower value): 0.0601 (active) | normalized growth (locus YDR001C, strain nth1, stronger effect = lower value): 0.0574 (active) | normalized growth (locus YDR069C, strain doa4, stronger effect = lower value): 0.0712 (active) | normalized growth (locus YDR101C, strain arx1, stronger effect = lower value): 0.375 (active) | normalized growth (locus YDR137W, strain rgp1, stronger effect = lower value): 0.0843 (active) | normalized growth (locus YDR159W, strain sac3, stronger effect = lower value): 0.616 (active) | normalized growth (locus YDR162C, strain NBP2, stronger effect = lower value): 0.0547 (active) | normalized growth (locus YDR195W, strain ref2): 0.117 (active) | normalized growth (locus YDR297W, strain sur2, stronger effect = lower value): 0.0588 (active) | normalized growth (locus YDR318W, strain mcm21, stronger effect = lower value): 0.0646 (active) | normalized growth (locus YDR334W, strain swr1, stronger effect = lower value): 0.0621 (active) | normalized growth (locus YDR335W, strain msn5, stronger effect = lower value): 0.0595 (active) | normalized growth (locus YDR388W, stronger effect = lower value): 0.0582 (active) | normalized growth (locus YDR392W, strain spt3, stronger effect = lower value): 0.0932 (active) | normalized growth (locus YDR502C, strain sam2, stronger effect = lower value): 0.0651 (active) | normalized growth (locus YEL003W, strain gim4, stronger effect = lower value): 0.0548 (active) | normalized growth (locus YEL037C, strain rad23, stronger effect = lower value): 0.0582 (active) | normalized growth (locus YEL061C, strain CIN8 (second series), stronger effect = lower value): 0.0606 (active) | normalized growth (locus YEL061C, strain CIN8, stronger effect = lower value): 0.0683 (active) | normalized growth (locus YER015W, strain faa2, stronger effect = lower value): 0.0643 (active) | normalized growth (locus YER016W, strain bim1, stronger effect = lower value): 0.0729 (active) | normalized growth (locus YER110C, stronger effect = lower value): 0.107 (active) | normalized growth (locus YER111C, strain swi4, stronger effect = lower value): 0.0869 (active) | normalized growth (locus YER155C, strain BEM2 (second series), stronger effect = lower value): 0.0885 (active) | normalized growth (locus YER155C, strain BEM2, stronger effect = lower value): 0.503 (active) | normalized growth (locus YER167W, strain BCK2, stronger effect = lower value): 0.0575 (active) | normalized growth (locus YFR010W, strain ubp6, stronger effect = lower value): 0.0669 (active) | normalized growth (locus YGL078C, strain dbp3, stronger effect = lower value): 0.0567 (active) | normalized growth (locus YGL086W, strain mad1, stronger effect = lower value): 0.0544 (active) | normalized growth (locus YGL167C, strain pmr1, stronger effect = lower value): 0.113 (active) | normalized growth (locus YGL173C, strain kem1, stronger effect = lower value): 0.07 (active) | normalized growth (locus YGL227W, strain vid30, stronger effect = lower value): 0.0635 (active) | normalized growth (locus YGL240W, strain doc1, stronger effect = lower value): 0.0777 (active) | normalized growth (locus YGL248W, strain PDE1, stronger effect = lower value): 0.0532 (active) | normalized growth (locus YGL253W, strain hxk2, stronger effect = lower value): 0.0539 (active) | normalized growth (locus YGR135W, strain pre9, stronger effect = lower value): 0.0644 (active) | normalized growth (locus YGR252W, strain gcn5, stronger effect = lower value): 0.152 (active) | normalized growth (locus YHR013C, strain ard1, stronger effect = lower value): 0.105 (active) | normalized growth (locus YHR027C, strain rpn1, stronger effect = lower value): 0.0611 (active) | normalized growth (locus YHR030C, strain SLT2, stronger effect = lower value): 0.0533 (active) and 0.903 (inactive) | normalized growth (locus YHR079C, strain IRE1 (second series), stronger effect = lower value): 0.0905 (active) | normalized growth (locus YHR079C, strain IRE1, stronger effect = lower value): 0.908 (inactive) | normalized growth (locus YHR094C, strain hxt1, stronger effect = lower value): 0.0596 (active) | normalized growth (locus YHR129C, strain ARP1, stronger effect = lower value): 0.576 (active) | normalized growth (locus YHR142W, strain chs7, stronger effect = lower value): 0.0731 (active) | normalized growth (locus YHR200W, strain rpn10, stronger effect = lower value): 0.0598 (active) | normalized growth (locus YIL066C, strain RNR3, stronger effect = lower value): 0.156 (active) | normalized growth (locus YIL073C, strain SPO22, stronger effect = lower value): 0.0972 (active) | normalized growth (locus YIL125W, strain kgd1, stronger effect = lower value): 0.0587 (active) | normalized growth (locus YIR030C, strain dcg1, stronger effect = lower value): 0.0603 (active) | normalized growth (locus YJL092W, strain hpr5, stronger effect = lower value): 0.058 (active) | normalized growth (locus YJL095W, strain BCK1 (second series), stronger effect = lower value): 0.09 (active) | normalized growth (locus YJL095W, strain BCK1, stronger effect = lower value): 0.165 (active) and 0.93 (inactive) | normalized growth (locus YJL115W, strain asf1, stronger effect = lower value): 0.0712 (active) | normalized growth (locus YJL129C, strain trk1, stronger effect = lower value): 0.0863 (active) | normalized growth (locus YJL134W, strain LCB3, stronger effect = lower value): 0.388 (active) | normalized growth (locus YJL154C, strain vps35, stronger effect = lower value): 0.0589 (active) | normalized growth (locus YJL164C, strain tpk1, stronger effect = lower value): 0.0791 (active) | normalized growth (locus YJL166W, strain qcr8, stronger effect = lower value): 0.0604 (active) | normalized growth (locus YJL168C, strain set2, stronger effect = lower value): 0.0577 (active) | normalized growth (locus YJL187C, strain SWE1 (second series), stronger effect = lower value): 0.057 (active) | normalized growth (locus YJL187C, strain SWE1, stronger effect = lower value): 0.101 (active) | normalized growth (locus YJR043C, strain POL32, stronger effect = lower value): 0.0576 (active) | normalized growth (locus YJR066W, strain TOR1, stronger effect = lower value): 0.871 (inactive)
